Laboratory results from PubChem BioAssay (Tox21).
Where “and” joins values, the source holds several entries; their conditions need not be identical. Equal entries are not always repeated. Results filed as inconclusive are left out. A structure can be active in one record and inactive in another. Calls of active or inactive are those of the source. Unless noted, calls come from the whole dose curve; as a rule, active = well fitted curve in the direction sought with a large enough effect in the repeat runs; inconclusive = weak or mixed curves; inactive = no such curve, though single readings can be large; an effect the other way counts as inactive or inconclusive.

Assays:
[1] = qHTS assay to identify small molecule agonists of the NFkB signaling pathway (AID 1159509; active = well fitted curve in the direction sought with a large enough effect in the signal ratio in the repeat runs, not every such curve was filed as active; the % refers to the signal ratio)
How it was run: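 Readout: FRET fluorescence, 405 nm excitation, 460/530 nm emission; beta-lactamase expression disrupts FRET. Cells: ME-180 stably carrying NF-kB-driven bla reporter. Compound exposure 5 hr, 37 C, 5% CO2.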

[2] = qHTS assay to identify small molecule agonists of the NFkB signaling pathway - cell viability counter screen (AID 1159515; calls by dose curve; note: nearly all actives have a fitted effect of over 55% in size)
How it was run: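 Parallel cytotoxicity counter screen in ME-180 cells carrying an NFkB-response-element beta-lactamase reporter, 2,000 cells/well. Compound exposure lasted 5 hr at 37 C, 5% CO2. Cell viability was quantified by CellTiter-Glo luminescence.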

[3] = qHTS assay to identify small molecule agonists of the endoplasmic reticulum stress response signaling pathway (AID 1159516; active = well fitted activation curve with a large enough effect in the signal ratio in the repeat runs, not every such curve was filed as active; the % refers to the signal ratio)
How it was run: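 Using a HeLa line with an ESRE-driven beta-lactamase gene, agonist activity was measured by FRET substrate fluorescence (460 and 530 nm emission) after cells were treated with compounds for 5 hr at 37 C and 5% CO2.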

[4] = qHTS assay to identify small molecule agonists of the endoplasmic reticulum stress response signaling pathway - cell viability counter screen (AID 1159517; calls by dose curve;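 note: HeLa cells carrying an ER stress response element beta-lactamase reporter; nearly all actives have a fitted effect of over 50% in size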)
How it was run: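 After overnight attachment, ESRE-bla HeLa cells were treated with Tox21 library compounds for 5 hr. CellTiter-Glo luminescence, read 30 min post-addition at room temperature, reported viability.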

[5] = qHTS assay to identify small molecule antagonists of the retinoid-related orphan receptor gamma (ROR-gamma) signaling pathway - cell viability counter screen (AID 1159520); note: nearly all actives have a fitted effect of over 50% in size
How it was run: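 Cytotoxicity was read from cellular ATP (CellTiter-Glo luminescence) after 16 hr at 37 C with 1 uM doxycycline induction. The inducer was added 2 hr after compound transfer to Tet-on ROR gamma CHO cells.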

[6] = molecular target: Nuclear receptor ROR-gamma (Homo sapiens) (UniProt P51449); test: qHTS assay to identify small molecule antagonists of the retinoid-related orphan receptor gamma (ROR-gamma) signaling pathway (AID 1159521; note: nearly all actives have a fitted effect of over 50% in size; note: potency is the fitted concentration of half-maximal effect)
How it was run: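 RORγ antagonism is scored from reduced reporter luminescence in Tet-on CHO cells. Induction used 1 uM final doxycycline hyclate for 16 h at 37 C, following a 2 h compound exposure.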

[7] = qHTS assay to identify small molecule agonists of the AP-1 signaling pathway - cell viability counter screen (AID 1159525; calls by dose curve; note: nearly all actives have a fitted effect of over 55% in size)
How it was run: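 Intracellular ATP by Cell Titer Glo luminescence (30 min, RT) in the same ME-180 AP-1-bla wells after the 5 h compound exposure at 37 °C. Normalised to tetra n-octyl ammonium bromide and DMSO controls.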

[8] = qHTS assay to identify small molecule agonists of the AP-1 signaling pathway (AID 1159526; calls by dose curve)
[9] = molecular target: Retinoic acid receptor RXR-alpha (Homo sapiens) (UniProt P19793); test: qHTS assay to identify small molecule agonists of the RXR signaling pathway (AID 1159527; calls by dose curve; note: nearly all actives have a fitted effect of over 35% in size; note: potency is the fitted concentration of half-maximal effect)
Chain of Retinoic acid receptor RXR-alpha (Homo sapiens) (P19793 whole entry, looked up): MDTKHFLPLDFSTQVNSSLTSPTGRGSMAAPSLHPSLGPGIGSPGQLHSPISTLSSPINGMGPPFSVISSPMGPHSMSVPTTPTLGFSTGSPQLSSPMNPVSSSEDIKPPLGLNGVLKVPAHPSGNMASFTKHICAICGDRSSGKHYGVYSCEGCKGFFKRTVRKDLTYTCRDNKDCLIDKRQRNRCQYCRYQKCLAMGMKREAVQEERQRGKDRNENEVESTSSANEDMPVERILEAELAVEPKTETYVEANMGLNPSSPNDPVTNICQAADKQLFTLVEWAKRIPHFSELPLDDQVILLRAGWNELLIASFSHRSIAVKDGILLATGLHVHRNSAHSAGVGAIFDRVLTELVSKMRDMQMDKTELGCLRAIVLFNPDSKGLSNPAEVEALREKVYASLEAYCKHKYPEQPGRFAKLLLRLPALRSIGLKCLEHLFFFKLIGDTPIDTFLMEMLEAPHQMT
How it was run: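 qHTS of the Tox21 10K library in GeneBLAzer RXR-alpha HEK 293T cells carrying a beta-lactamase reporter […]; 16 hr treatment, 9-cis retinoic acid as agonist control, FRET read-out.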

[10] = qHTS assay to identify small molecule agonists of the RXR signaling pathway - cell viability counter screen (AID 1159529); note: nearly all actives have a fitted effect of over 50% in size
How it was run: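 Cell viability is measured by CellTiter-Glo luminescence, 30 min at room temperature, in wells already read for beta-lactamase. Engineered HEK 293T cells (RXR-alpha-UAS-bla) are dosed 16 hr at 37 C. Tetraoctyl ammonium bromide serves as positive control.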

[11] = qHTS assay to identify small molecule antagonists of the retinoid acid receptor (RAR) signaling pathway - cell viability counter screen (AID 1159551); note: nearly all actives have a fitted effect of over 35% in size
How it was run: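 ATP-based viability, C3RL4 cells, 6 h at 37 C with 1 uM final retinol co-added after compound; luminescence read 30 min post CellTiter-Glo, RT.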

[12] = qHTS assay to identify small molecule antagonists of the estrogen related receptor (ERR) signaling pathway from Tox21 library - cell viability counter screen (AID 1224834); note: nearly all actives have a fitted effect of over 30% in size; note: potency is the fitted concentration of half-maximal effect
How it was run: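 Compounds in DMSO were pinned onto ERR cells that had been incubated for 6 h, and the plates were held at 37 C for 17.5 h. CellTiter-Fluor reagent was then added and fluorescence was measured after 30 min.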

[13] = molecular target: Luciferin 4-monooxygenase (Photinus pyralis) (UniProt P08659); test: qHTS assay to identify small molecule inhibitors of firefly luciferase (AID 1224835); note: nearly all actives have a fitted effect of over 25% in size
Chain of Luciferin 4-monooxygenase (Photinus pyralis) (P08659 whole entry, looked up): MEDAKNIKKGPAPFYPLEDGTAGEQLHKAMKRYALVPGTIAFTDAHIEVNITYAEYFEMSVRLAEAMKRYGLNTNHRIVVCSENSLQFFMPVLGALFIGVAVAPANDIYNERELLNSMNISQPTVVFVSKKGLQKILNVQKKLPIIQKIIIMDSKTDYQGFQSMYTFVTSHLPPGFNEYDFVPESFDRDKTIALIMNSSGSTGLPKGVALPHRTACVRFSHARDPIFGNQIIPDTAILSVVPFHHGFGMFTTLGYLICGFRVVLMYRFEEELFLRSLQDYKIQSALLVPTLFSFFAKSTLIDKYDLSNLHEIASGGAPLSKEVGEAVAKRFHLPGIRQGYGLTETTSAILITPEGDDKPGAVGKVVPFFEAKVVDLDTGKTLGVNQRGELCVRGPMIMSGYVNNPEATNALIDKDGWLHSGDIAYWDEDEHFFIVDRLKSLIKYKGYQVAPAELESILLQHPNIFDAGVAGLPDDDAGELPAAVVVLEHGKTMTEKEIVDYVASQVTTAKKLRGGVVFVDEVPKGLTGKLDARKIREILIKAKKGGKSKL
How it was run: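 Inhibition of purified Photinus luciferase is measured by luminescence. Substrate levels (D-luciferin, ATP) sit at their KM values. Each compound is tested in a concentration series.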

[14] = qHTS assay to identify small molecule agonists of the constitutive androstane receptor (CAR) signaling pathway - cell viability counter screen (AID 1224836); note: nearly all actives have a fitted effect of over 45% in size
How it was run: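 Counter screen multiplexed with the CAR reporter readout: HepG2 cells co-transfected with hCAR and the CYP2B6-2.2kb construct receive a 15-concentration compound series and 0.75 uM PK11195 (final), then CellTiter-Fluor fluorescence is read after 23 h.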

[15] = qHTS assay to identify small molecule antagonists of the constitutive androstane receptor (CAR) signaling pathway - cell viability counter screen (AID 1224837); note: nearly all actives have a fitted effect of over 45% in size
How it was run: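 Cells are seeded, rested 4 hr at 37 C/5% CO2, dosed with compound (15-point series) and 50 nM CITCO, incubated a further 23 hr, and then CellTiter-Fluor reagent is added before fluorescence is read. The line is HepG2 with stable hCAR and CYP2B6-2.2kb.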

[16] = molecular target: Nuclear receptor subfamily 1 group I member 3 (Homo sapiens) (UniProt Q14994); test: qHTS assay to identify small molecule antagonists of the constitutive androstane receptor (CAR) signaling pathway (AID 1224838);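 note: HepG2 cells stably expressing hCAR with CYP2B6 luciferase reporter stimulated by CITCO; nearly all actives have a fitted effect of over 40% in size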
Chain of Nuclear receptor subfamily 1 group I member 3 (Homo sapiens) (Q14994 whole entry, looked up): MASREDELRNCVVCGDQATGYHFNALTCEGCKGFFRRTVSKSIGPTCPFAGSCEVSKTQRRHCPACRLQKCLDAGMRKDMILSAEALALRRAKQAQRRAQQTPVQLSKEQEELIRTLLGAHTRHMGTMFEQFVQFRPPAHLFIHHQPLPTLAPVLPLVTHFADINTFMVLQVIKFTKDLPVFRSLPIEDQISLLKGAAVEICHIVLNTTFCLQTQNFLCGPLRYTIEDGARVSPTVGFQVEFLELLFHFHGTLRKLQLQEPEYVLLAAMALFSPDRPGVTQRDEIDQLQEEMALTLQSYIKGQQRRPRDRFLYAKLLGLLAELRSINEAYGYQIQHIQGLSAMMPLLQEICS
How it was run: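 Luminescence from a CYP2B6-2.2kb promoter reporter in hCAR-expressing HepG2 cells reflects CAR signaling. Cells received compounds at 15 concentrations and 50 nM CITCO (final), then incubated 24 h at 37 C/5% CO2.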

[17] = qHTS assay to identify small molecule antagonists of the retinoic acid receptor (RAR) signaling pathway (AID 1159552; note: nearly all actives have a fitted effect of over 50% in size; note: potency is the fitted concentration of half-maximal effect)
How it was run: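 Quantitative HTS in C3RL4 RARE-luciferase reporter cells. Compounds were added with 1 uM (final) retinol; luminescence was read after 6 hr.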

[18] = qHTS assay to identify small molecule agonists of the retinoic acid receptor (RAR) signaling pathway (AID 1159553); settings: C3RL4 RARE luciferase reporter, agonist, 6 h; activation: at 73.3 µM (top of the series) unless noted
How it was run: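 Quantitative high-throughput format: the Tox21 10K library was tested on C3RL4 RARE-luciferase cells for 6 hr at 37 C and 5% CO2, with luminescence measured after a 30 min room-temperature reagent step.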

Measured: Potency

CC(C)NC(=O)N1CC(=O)N(c2cc(Cl)cc(Cl)c2)C1=O
not listed: [17] | [18]
inactive: all other assays above

Nc1ccc(Cc2ccc(N)cc2)cc1
inactive: all assays above

C1CN2CCN1CC2
not listed: [9]
inactive: all other assays above

CCCC1COC(Cn2cncn2)(c2ccc(Cl)cc2Cl)O1 (centres undefined)
active: [6] 43.3 µM | [12] 49.4 µM and 54.5 µM
not listed: [9] | [15]
inactive: all other assays above

CCN(CC)c1ccccc1
not listed: [12] | [16] | [17] | [18]
inactive: all other assays above

COc1ccc2c3c1O[C@H]1[C@@H](O)C=C[C@H]4[C@@H](C2)N(C)CC[C@@]341
42.6 µM (active) and inactive: [12]
60.1 µM (active) and inactive: [6]
not listed: [16] | [17] | [18]
inactive: all other assays above

O=c1n(Cl)c(=O)n(Cl)c(=O)n1Cl
not listed: [12]
inactive: all other assays above

CC(C)C#N
9.26 µM (active) and inactive: [9]
16.3 µM (active) and inactive: [17]
not listed: [12]
inactive: all other assays above

CC(C)C1(C)N=C(c2nc3ccccc3cc2C(=O)O)NC1=O (centres undefined)
inactive: all assays above

CC(C#N)CCC#N (centres undefined)
not listed: [16]
inactive: all other assays above

O=c1[nH]c(=O)[nH]c(=O)[nH]1
inactive: all assays above

CC(C)(C)OOC(C)(C)C
not listed: [17] | [18]
inactive: all other assays above

COC(=O)NS(=O)(=O)c1ccc(N)cc1
not listed: [12] | [17] | [18]
inactive: all other assays above

O=Cc1cccc(Oc2ccccc2)c1
inactive: all assays above

O=c1ccc(=O)[nH][nH]1
not listed: [16] | [17] | [18]
inactive: all other assays above

CC(C)N1C(=O)c2ccccc2NS1(=O)=O
not listed: [16]
inactive: all other assays above

CN(N=O)c1ccccc1
not listed: [12] | [17] | [18]
inactive: all other assays above
